The results in this text go back to PubChem BioAssay AID893 (National Center for Advancing Translational Sciences (NCATS), 2007).

Molecules are shown by their SMILES. Where “and” joins values, the source holds several entries; their conditions need not be identical. Identical values can stand only once. The whole screen tested about 75,000 compounds, of which about 5,700 (7.6%) were called active. A call without a number means that no potency is given here. Not shown: some 7% with an inconclusive outcome. Calls follow the shape of the dose curve; as a rule, active = well fitted inhibition curve with a large enough effect; inconclusive = small, poorly fitted or top-dose-only effect; inactive = no such curve, though single readings can be large or run the other way. Only a selection was taken, and actives are over-represented in it overall.
Potency is read from the fitted curve at half-maximal effect.

The target in this assay is 3-hydroxyacyl-CoA dehydrogenase type-2 (Homo sapiens) (UniProt Q99714). Put plainly: qHTS Assay for Inhibitors of HSD17B4, hydroxysteroid (17-beta) dehydrogenase 4. Also: nearly all actives have a fitted effect of over 70% in size. The settings on record: recombinant HSD17B10, NADH fluorescence kinetic; series mostly up to 57.1 µM. A digest of the protocol: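 Enzyme plus compound, 15 min room temperature; substrate mix added (NAD+ 1 mM, beta-hydroxybutyryl-CoA 90 uM final); plates read kinetically for NADH fluorescence. HADH2 was His-tagged, E. coli-derived, 20 nM.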
In general terms: qHTS replaces the single test concentration by a dilution series.
With `Cc1nc2cnc(Nc3ccccc3)nc2n(Cc2ccc(F)cc2)c1=O`, the Potency result was “inactive”.
Same read-out and setting: with `COc1ccc(C(=O)CSc2nnc(COc3ccccc3)n2Cc2ccco2)cc1` the entry was “inactive”.
Take `CC(=O)Nc1ccc(S(=O)(=O)NCCc2ccccc2)cc1`: the Potency entry was “inactive”.
Still for that read-out and setting: with `CCc1ccc(NC(=O)CSc2nc3ccccc3c(=O)n2CCN2CCOCC2)cc1` the entry was “inactive”; with `O=C(Nc1nncs1)c1ccccc1NS(=O)(=O)c1cccs1`, 25.1 µM (active); with `CCCn1c(SCC(=O)N2CCc3ccccc32)nnc1-c1ccncc1`, “inactive”.
On the same count and under the same terms, under `O=C(C1CCCO1)N(Cc1ccccc1)c1ccccc1` (configuration not stated) stands “inactive”; under `COc1ccc(-c2nc(SCC(=O)N3CCOCC3)n[nH]2)cc1`, “inactive”; under `Cc1occc1C(=O)Nc1nnc(-c2ccncc2)s1`, 31.6 µM (active).
Still for that read-out and setting: with `O=C(Cc1ccccc1)n1nc(-c2ccccc2)nc1NCc1ccco1` the entry was “inactive”; with `O=C(Cn1nnc(-c2ccc(CN3CCOCC3)cc2)n1)NC1CCCCC1`, “inactive”.
In the case of `Cc1cccc(-c2cc(=O)c3cc(C)ccc3o2)c1`, the Potency is 31.6 µM (active).
Same read-out and setting: with `O=c1c(CCc2ccccc2)nc2cncnc2n1C1CC1` the entry was “inactive”.
Still for that read-out and setting: with `CCN(CC)c1ccc2oc(=O)c(C)nc2c1` the entry was “inactive”; with `CCOc1nc(-c2ccc(OC)cc2)ccc1-c1noc(-c2cc(OC)c(OC)c(OC)c2)n1`, 3.16 µM (active).
Same read-out and setting: with `CCCCN(C)C(=O)C1CCN(Cc2ccccn2)CC1` the entry was “inactive”; with `C=C(C)C1CC=C(C)C(O)C1` (configuration not stated), “inactive”.
Consider `O=C1NC(=O)[C@@](Cc2ccccc2)(c2cccnc2)N1`, for which the activity change, negative = inhibition was -1.35% [at 11.4 µM] (inactive).
For `CN(C)c1cc2c(Nc3ccc4c(cnn4Cc4ccccc4)c3)ncnc2cn1`, the Potency result is “inactive”.
Still for that read-out and setting: with `CN(C)CCOC(=O)C(c1ccccc1)C1(O)CCCC1` (configuration not stated) the entry was “inactive”; with `CCOC(=O)CSC1=C(C#N)C(c2sccc2C)CC(=O)N1` (configuration not stated), “inactive”; with `CN(CCc1ccccn1)S(=O)(=O)c1ccc2c3c(cccc13)C(=O)N2`, 31.6 µM (active).
Same read-out and setting: under `Cc1ccc2cccc(O)c2[n+]1[O-]` stands “inactive”.
Same read-out and setting: under `CCOC(=O)N1CCC(NC(=O)Cc2cn(C)c3ccccc23)CC1` stands “inactive”.
`COc1cc(OC)c2c(c1Cl)OC1(C2=O)C(O)=CC(=O)CC1C` (configuration not stated): the Potency entry was “inactive”.
As for `COC(=O)[C@@]1(Cc2ccccc2)[C@H]2c3cc(C(=O)N4CCCC4)n(Cc4ccc(C)o4)c3C[C@H]2CN1C(=O)c1ccccc1`, the Potency entry is “inactive”.
Same read-out and setting: with `Cn1c(=O)c(CCc2ccccc2)nc2cnc(Nc3ccccc3)nc21` the entry was “inactive”; with `CC(=O)OC1CCC2(O)CC1(C)CCC1C2CC1(C)C` (configuration not stated), “inactive”; with `O=C1Nc2c(Br)cc(Br)cc2C1(O)N1CCOCC1` (configuration not stated), “inactive”.
Same read-out and setting: with `CN1CCCc2cc(C#N)c(=O)[nH]c21` the figure was 15.8 µM (active); with `N#Cc1nc(COc2ccc(-c3ccccc3)cc2)oc1NCc1cccnc1`, “inactive”; with `CCCCCCCCCCCC(=O)O`, “inactive”.
Consider `C/C=C1\C(=O)C[C@@H]2[C@@H]3CCC4=CC(=O)CC[C@@]4(C)[C@H]3CC[C@@]12C`, for which the Potency entry was “inactive”.
Turning to `COCCn1c(=O)c(CCc2ccccc2)nc2cnc(N3CCNCC3)nc21`, the Potency was 31.6 µM (active).
Same read-out and setting: with `COc1cccc(-c2nc(S(=O)(=O)c3ccccc3)c(N3CCOCC3)o2)c1` the entry was “inactive”; with `CC(C)c1ccc(OCC(O)Cn2cnc3ccccc32)cc1` (configuration not stated), “inactive”.
Same read-out and setting: with `C[C@@H]1O[C@@H](O[C@@H]2[C@@H](O)[C@H](OCCc3ccc(O)c(O)c3)O[C@H](CO[C@@H]3O[C@H](CO)[C@@H](O)[C@H](O)[C@H]3O)[C@H]2OC(=O)/C=C/c2ccc(O)c(O)c2)[C@H](O)[C@H](O)[C@H]1O` the figure was 2 µM (active); with `O=C(NCc1ccc2c(c1)OCO2)C1CCCN(S(=O)(=O)c2cccs2)C1` (configuration not stated), “inactive”; with `Cc1nnc(NC(=O)CCC(=O)N2CCC(C)CC2)s1`, “inactive”.
Turning to `CN1CCc2[nH]nc(-c3n[nH]c4c3CN(C)CC4)c2C1`, the activity change, negative = inhibition was 4.35% [at 11.4 µM] (inactive).
Same read-out and setting: under `Oc1ccccc1CNCc1ccccc1O` stands -0.327% [at 11.4 µM] (inactive).
For `CO[C@@H]1COC(=O)C/C=C\[C@H](C)[C@@H](NS(=O)(=O)c2ccc(C)cc2)COC(=O)C/C=C\[C@@H]1C`, the activity change, negative = inhibition is 2.45% [at 11.4 µM] (inactive) and 8.54% [at 11.4 µM] (inactive).
`C/C(Cl)=C\Cn1c(Nc2cccc(C)c2)nc2c1c(=O)n(C)c(=O)n2C`: the Potency entry was “inactive”.
For `CC(C)c1cc(CN(C)C)c(O)c(C(C)(C)C)c1`, the activity change, negative = inhibition is 5.05% [at 11.4 µM] (inactive).
In the case of `CCOc1cccc(C(=O)Nc2cccnc2)c1`, the Potency entry was “inactive”.
The same measure, in the same setting: under `CCOC(=O)N1CCN(C(=O)c2ccc3nc4cc(Cl)ccc4c(=O)n3c2)CC1` stands 1 µM (active); under `CCS(=O)(=O)N1CCN(C(=O)c2cccs2)CC1`, “inactive”.
As for `C[C@@H](N)[C@@H](C)Cc1ccccc1`, the activity change, negative = inhibition is 4.93% [at 11.4 µM] (inactive).
As to `NC1(C(=O)OCc2ccccc2)CCCC1`, the activity change, negative = inhibition was -22.7% [at 11.4 µM] (inactive).
As for `O=C(NCCc1ccc(Cl)cc1)C1CC(=O)N(C2CCCCC2)C1` (configuration not stated), the Potency result is “inactive”.
For `Cc1nc(-c2ccc(NC(=O)c3cccs3)cc2)cs1`, the Potency was 25.1 µM (active).
For `Cn1c(=O)n2n(c1=O)[C@H]1[C@H](O)[C@H]3O[C@H]3C(=O)[C@H]1CC2`, the activity change, negative = inhibition is -7.54% [at 11.4 µM] (inactive).
For `CC1(C)OC2CC(=O)OC[C@@]23C1CC(=O)[C@]1(C)C3CC[C@@]2(C)C(c3ccoc3)OC(=O)C3O[C@@]321` (some centres not stated), the Potency result is “inactive”.
On the same count and under the same terms, with `COc1ccc(C(=O)OCC(=O)c2ccc(C)c(S(=O)(=O)N3CCOCC3)c2)cc1OC` the entry was “inactive”.
Still for that read-out and setting: with `CC(C)(O/N=C(\C(=O)N[C@@H]1C(=O)N2C(C(=O)[O-])=C(C[n+]3ccccc3)CS[C@@H]12)c1csc(N)n1)C(=O)O` the entry was “inactive”.
Take `CCOc1ccc(NC(=O)CSc2nc3c(c(=O)n2-c2ccccc2OC)SCC3)cc1`: the Potency result is “inactive”.
On the same count and under the same terms, under `COC(=O)c1ccc(C2C3=C(Nc4nnnn42)c2ccccc2OC3)cc1` (configuration not stated) stands 25.1 µM (active).
The same measure, in the same setting: under `O=C(COc1ccccc1F)NC1CC1` stands “inactive”; under `O=C(COc1ccc2oc3c(c2c1)CCCC3)Nc1ccccn1`, “inactive”.
For the compound `Cc1ccn2cc(C(=O)NC3CCN(Cc4ccccc4)CC3)nc2c1`, the Potency was 31.6 µM (active).
Still for that read-out and setting: with `O=C(c1ccccc1)N1CCN(C(=O)N2CCCCC2)CC1` the entry was “inactive”; with `O=c1c(-c2ccc(F)cc2)nc2cnc(N3CCNCC3)nc2n1Cc1cccs1`, “inactive”.
